# Several values for one entry are separate records, joined by “and”; a condition that tells them apart may be missing. Identical values can stand only once. Inconclusive results are not listed. A call without a number means that no potency is given here. Activity calls are given as the source filed them. The call rests on the fitted dose curve; in most records, active means well fitted inhibition curve with a large enough effect in the repeat runs; inconclusive means weak or mixed curves; inactive means no such curve, though single readings can be large or run the other way.
# Experiment: qHTS assay to identify small molecule antagonists of the thyroid receptor (TR) signaling pathway (AID 743065); further: nearly all actives have a fitted effect of over 55% in size
# Conditions: GH3.TRE-Luc, T3-stimulated luciferase inhibition, 23.5 h; series mostly up to 70.3 µM
# From the text: U.S. Tox21 Program National Center for Advancing Translational Sciences [NCATS] NIH Chemical Genomics Center [NCGC] U.S. Environmental Protection Agency [EPA] National Institutes of Environmental Health Sciences [NIEHS] National Toxicology Program [NTP] U.S. Food and Drug Administration [FDA] Tox21 Assay Overview: Thyroid receptor (TR), a nuclear hormone receptor, plays an important role in development, proliferation, differentiation, metabolism, brain function, and cardiovascular system. […] To profile the Tox21 10K compound library in TR signaling, a cell-based GH3-TRE-Luc assay (GH3.TRE-Luc cell line, developed by the laboratory of Dr. Albertinka J. Murk, Wageningen University) was used to measure the inhibition of TR. GH3 (rat pituitary tumor) cells stably expressing a TR activity sensor consisting of two TR response elements and a luciferase reporter gene.
# Tox21 Assay Protocol Summary: GH3.TRE-Luc cells were dispensed at 1500 cells/4 uL/well into 1536-well white solid bottom plates using a Multidrop Combi dispenser (Thermo Fisher Scientific Inc., Waltham, MA). After the assay plates were incubated at 37 C for 4 hours, 23 nL of library compound or DMSO controls was transferred to the assay plates by a pintool station (Kalypsys, San Diego, CA), followed by addition of 1 ul of T3 (1 nM, final concentration in the wells) to stimulate TR transactivation. The assay plates were incubated at 37 C for 23.5 h, and then 1 uL of CellTiter-Fluor reagent (Promega, Madision, WI) of measuring cytotoxicity was added to each well using a Bioraptr Flying Reagent Dispenser (FRD) workstation (Beckman Coulter, Indianapolis, IN, USA). The plates were incubated at 37 C and 5% CO2 for additional 30 min, and fluorescence intensity was measured by a ViewLux plate reader (PerkinElmer, Shelton, CT). For measuring luciferase reporter gene activity, 4 uL of ONE-Glo Luciferase Assay reagent (Promega) was added to each well using a Bioraptr FRD (Beckman Coulter), followed by 30 min incubation at room temperature. The luminescence intensity of plates was recorded by a ViewLux plate reader (PerkinElmer, Shelton, CT).
# Potency means the concentration at half of the fitted maximal effect.
row,SMILES,Potency
1,ClCC1CO1 (stereo not given),inactive
2,OP(O)c1ccccc1,inactive
3,CCCC(C)(COC(N)=O)COC(N)=O,inactive
4,CC(C)(C)C(=O)C(Cl)Cl,inactive
5,NC1(c2ccccc2)CCCCC1,48.1 µM (active)
6,O=P(O)(O)c1ccccc1,inactive
7,Cc1ccc(Cl)c(O)c1,inactive
8,CCCCCCC(=O)CCCCCC/C=C/C[C@@H](O)[C@H](O)[C@@](N)(CO)C(=O)O,inactive
9,N#CC(Br)(Br)C(N)=O,inactive
10,COC(=O)[C@@H](N)CCCN/C(N)=N/[N+](=O)[O-],inactive
11,ClC1=C(Cl)C2(Cl)C(CBr)CC1(Cl)C2(Cl)Cl (stereo not given),26.6 µM (active) and 43.3 µM (active)
12,C=C(C)[C@H]1CN[C@H](C(=O)O)[C@H]1CC(=O)O,inactive
13,c1cncc([C@@H]2CCCCN2)c1,inactive
14,C[C@H]1CCCC(=O)CCC/C=C/c2cc(O)cc(O)c2C(=O)O1,23.4 µM (active) and 15.9 µM (active)
15,CCOP(=S)(OCC)Oc1ccc(Cl)cc1Cl,inactive
16,O=P(O)(O)CN(CP(=O)(O)O)CP(=O)(O)O,inactive
17,ClC(Cl)(Cl)Cl,inactive
18,C=C(Cl)CCl,inactive
19,Cc1ccc2cc(C)ccc2c1,inactive
20,Cc1cccc2sc3nncn3c12,inactive

row,SMILES,Potency
1,CNC(=O)Oc1ccccc1C(C)C,inactive
2,Cc1ccc(-c2nc3ccc(C)cn3c2CC(=O)N(C)C)cc1,inactive
3,N#CN,inactive
4,CNC(=O)NC(O)C(Cl)(Cl)Cl (stereo not given),inactive
5,CC(Cc1ccccc1)NCCn1cnc2c1c(=O)n(C)c(=O)n2C (stereo not given),inactive
6,CCCN1CCC[C@@H]2Cc3[nH]ncc3C[C@H]21,inactive
7,O=C(O)CBr,inactive
8,O=C(Cl)CCl,inactive
9,CCCCOC(C)=O,inactive
10,O=C(NC(O)C(Cl)(Cl)Cl)NC(O)C(Cl)(Cl)Cl (stereo not given),inactive
11,CCOC(=O)Nc1cccc(OC(=O)Nc2ccccc2)c1,inactive
12,CN(C)C1CCCCC1,inactive
13,CN(CCO)CCO,inactive
14,BrCCc1ccccc1,inactive
15,Cn1c(N)nc2c3cccnc3ccc21,inactive
16,CNC(=O)O/N=C(/CSC)C(C)(C)C,inactive
17,CCC1(c2cccc(O)c2)CCCCN(C)C1 (stereo not given),inactive
18,CCOP(=O)(CN(CCO)CCO)OCC,inactive
19,CCOP(=S)(OCC)SCCl,inactive
20,Cl/C=C/CCl,inactive

# — PubChem BioAssay (Tox21)
